By AC50 is commonly meant the concentration giving half of the maximal activity seen.

Experiment [1] concerns the target rat Serotonin, 5-Hydroxytryptamine Receptor (5HT), Non-Selective Binding, Htr1a (gene 24473) (UniProt P19327). Description: NVS_GPCR_r5HT_NonSelective: NovaScreen (NVS) G Protein-Coupled Receptor Assay for rat Serotonin, 5-Hydroxytryptamine Receptor (5HT), Non-Selective Binding (AID 2283295). In a few lines:
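Radioligand displacement on rat cortical membranes, 1 h incubation, filter-based scintillation counting. Primary duplicates at 25 uM, actives retested in concentration series; loss of signal fitted against DMSO as baseline.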

Experiment [2] addresses guinea pig Serotonin, 5-Hydroxytryptamine Receptor 4 (5HT4), HTR4 (gene 100135548) (UniProt O70528). Description: NVS_GPCR_g5HT4: NovaScreen (NVS) G Protein-Coupled Receptor Assay for guinea pig Serotonin, 5-Hydroxytryptamine Receptor 4 (5HT4) (AID 2283294). The essentials: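 Guinea pig striatal membranes; radioligand competitive displacement, filtration and scintillation counting after 1 h. Primary screen in duplicate at 25 uM; actives then tested in concentration series; loss of binding signal fitted relative to DMSO.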

Experiment [3] addresses rat Adrenergic Receptor, Beta (Adrb), Non-selective Binding, Adrb1 (gene 24925) (UniProt P18090). The experiment in a line: NVS_GPCR_rAdrb_NonSelective: NovaScreen (NVS) G Protein-Coupled Receptor Assay for rat Adrenergic Receptor, Beta (Adrb), Non-selective Binding (AID 2283298). In a few lines:
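Non-selective beta-adrenergic radioligand binding in rat cortical membranes, 1 h incubation, filter-based scintillation read-out. Primary screen 25 uM in duplicate; hits retested in concentration-response up to 50 uM, DMSO baseline.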

In experiment [4] the target is rat Glutamate Metabotropic Receptor 5 (MGluR5), Grm5 (gene 24418) (UniProt P31424). The experiment in a line: NVS_GPCR_rmMGluR5: NovaScreen (NVS) G Protein-Coupled Receptor Assay for rat Glutamate Metabotropic Receptor 5 (MGluR5) (AID 2283307). The essentials:
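Rat whole-brain membrane preparation; filter-based radioligand binding read by scintillation counting, 1.5 h after dosing. Single-point screen at 25 uM in duplicate; hits over threshold (e.g. 30% inhibition) retested in concentration-response up to 50 uM; loss of signal vs DMSO.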

Experiment [5] has as its target rat Neurokinin-3 Receptor (NK3), Tacr3 (gene 24808) (UniProt P16177). Description: NVS_GPCR_rNK3: NovaScreen (NVS) G Protein-Coupled Receptor Assay for rat Neurokinin-3 Receptor (NK3) (AID 2283310). In a few lines: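 Rat cortical membranes; radioligand binding with filtration and scintillation counting, 2 h after dosing. Primary screen in duplicate at 25 uM, then concentration-response up to 50 uM; loss of binding signal relative to DMSO.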

Experiment [6] has as its target rat Opioid Receptor, Non-selective Sodium (Na+) Binding, Oprm1 (gene 25601) (UniProt P33535). Description: NVS_GPCR_rOpiate_NonSelectiveNa: NovaScreen (NVS) G Protein-Coupled Receptor Assay for rat Opioid Receptor, Non-selective Sodium (Na+) Binding (AID 2283311). In a few lines:
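Rat forebrain membranes, radioligand displacement with filter scintillation counting, 1.5 h incubation. Screened in duplicate at 25 µM; hits then run in concentration-response up to 50 µM; loss of binding fitted versus DMSO.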

Experiment [7] addresses rat Neonicotinoid receptor (NNR), Chrna7 (gene 25302) (UniProt Q05941). The experiment in a line: NVS_LGIC_rNNR_BungSens: NovaScreen (NVS) Ligand-Gated Ion Channel Assay for rat Neonicotinoid receptor (NNR) (AID 2283315). The essentials: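 Radioligand displacement binding on rat cortical membranes, 2.5 h incubation, filtration and scintillation counting. Loss of specific binding fitted relative to DMSO.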

Experiment [8] concerns the target rat Opioid Receptor, Non-selective Binding, Oprm1 (gene 25601) (UniProt P33535). The experiment in a line: NVS_GPCR_rOpiate_NonSelective: NovaScreen (NVS) G Protein-Coupled Receptor Assay for rat Opioid Receptor, Non-selective Binding (AID 2283318). In a few lines: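 Rat forebrain membranes, cell-free radioligand binding with filter-based scintillation counting, read 1.5 h after dosing. Primary screen in duplicate at 25 uM; actives retested in concentration series. Loss of signal versus DMSO baseline scored.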

Experiment [9] has as its target rat Gamma-Aminobutyric Acid Type B Receptor (GABBR), Gabbr1 (gene 81657) (UniProt Q9Z0U4). Description: NVS_GPCR_rGABBR: NovaScreen (NVS) G Protein-Coupled Receptor Assay for rat Gamma-Aminobutyric Acid Type B Receptor (GABBR) (AID 2283301). The essentials: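 Radioligand displacement on rat cortical membranes, 1 h, filter-based scintillation counting. Primary screen at 25 uM in duplicate; compounds passing threshold re-tested in concentration-response up to 50 uM; loss of binding fitted against DMSO.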

Another experiment deals with Adra2b (gene 24174) (UniProt P19328). The experiment in a line: NVS_GPCR_rmAdra2B: NovaScreen (NVS) G Protein-Coupled Receptor Assay for hybird cells Adrenergic, Alpha 2B Receptor (Adra2B) (AID 2283306). The essentials:
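Radioligand filter-binding assay on membrane proteins from neuroglioma/blastoma hybrid cells (rodent), 1 h after dosing; scintillation counting, loss of signal vs DMSO. Primary screen in duplicate at 25 uM, actives then run in concentration series.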

Experiment [10] has as its target rat Neurokinin-1 Receptor (NK1), Tacr1 (gene 24807) (UniProt P14600). Description: NVS_GPCR_rNK1: NovaScreen (NVS) G Protein-Coupled Receptor Assay for rat Neurokinin-1 Receptor (NK1) (AID 2283309). In a few lines: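 Rat submaxillary gland membranes; radioligand displacement read by filter-based scintillation counting after 1 h. Primary screen in duplicate at 25 uM; actives retested in concentration series; loss of binding fitted versus DMSO.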

In experiment [11] the target is rat Vasopressin 1 Receptor (V1), Avpr1a (gene 25107) (UniProt P30560). The experiment in a line: NVS_GPCR_rV1: NovaScreen (NVS) G Protein-Coupled Receptor Assay for rat Vasopressin 1 Receptor (V1) (AID 2283316). The essentials: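 Radioligand binding on rat liver membranes, 1.5 h incubation, filter-based scintillation counting. Single 25 uM screen in duplicate; chemicals meeting threshold (e.g. 30% inhibition) run in concentration-response up to 50 uM.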

Experiment [12] concerns rat Adrenergic, Alpha 1B Receptor (Adra1B), gene 24173. The experiment in a line: NVS_GPCR_rAdra1B: NovaScreen (NVS) G Protein-Coupled Receptor Assay for rat Adrenergic, Alpha 1B Receptor (Adra1B) (AID 2283297). In a few lines: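 Rat liver membranes, radioligand displacement with filter-based scintillation detection, 1 h incubation. Primary screen in duplicate at 25 uM; actives retested in concentration series; activity relative to DMSO.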

The target of experiment [13] is rat Histamine Receptor (H3), Hrh3 (gene 85268) (UniProt Q9QYN8). The experiment in a line: NVS_GPCR_rH3: NovaScreen (NVS) G Protein-Coupled Receptor Assay for rat Histamine Receptor (H3) (AID 2283303). In a few lines:
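Rat forebrain membranes incubated 1 h with compound; radioligand displacement measured by filter-based scintillation counting. Single-concentration duplicates at 25 µM, then concentration-response up to 50 µM, relative to DMSO.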

Experiment [14] has as its target rat Somatostatin Receptor (SST), Sstr1 (gene 25033) (UniProt P28646). The experiment in a line: NVS_GPCR_rSST: NovaScreen (NVS) G Protein-Coupled Receptor Assay for rat Somatostatin Receptor (SST) (AID 2283314). The essentials:
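Rat forebrain membranes; radioligand displacement read by filter-based scintillation counting 1 h after dosing. Primary screen in duplicate at 25 uM. Actives (e.g., 30% inhibition) were rerun as concentration-response to 50 uM max and fitted against DMSO.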

Experiment [15] concerns the target mouse Cholecystokinin, CCK2 Receptor (CCKB), Cckbr (gene 12426) (UniProt P56481). The experiment in a line: NVS_GPCR_mCKKBCentral: NovaScreen (NVS) G Protein-Coupled Receptor Assay for mouse Cholecystokinin, CCK2 Receptor (CCKB) (AID 2283293). The essentials:
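Radioligand displacement binding on mouse forebrain membranes, 2 h exposure, filter-based scintillation counting. Primary screen in duplicate at 25 uM; actives (e.g. ≥30% inhibition) retested in concentration-response up to 50 uM; loss of binding signal relative to DMSO.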

The target of experiment [16] is rat Adrenergic Receptor, Alpha 2 (Adra2), Non-selective Binding, Adra2a (gene 25083) (UniProt P22909). The experiment in a line: NVS_GPCR_rAdra2_NonSelective: NovaScreen (NVS) G Protein-Coupled Receptor Assay for rat Adrenergic Receptor, Alpha 2 (Adra2), Non-selective Binding (AID 2283299). In a few lines: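 Rat cortical membranes, radioligand competitive displacement read by filter-based scintillation counting 1.25 hours after dosing. Primary screen in duplicate at 25 uM; actives followed up in concentration series.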

SMILES strings stand for the structures. Results filed as inconclusive are left out. The source made the active and inactive calls. How the source made its calls: active means hit-call score of the fitted dose curve at least 0.9, where 1 is the maximum; inconclusive means response in the unintended direction; inactive means score below 0.9.

Chain of rat Gamma-Aminobutyric Acid Type B Receptor (GABBR), Gabbr1 (gene 81657) (Q9Z0U4 whole entry, looked up): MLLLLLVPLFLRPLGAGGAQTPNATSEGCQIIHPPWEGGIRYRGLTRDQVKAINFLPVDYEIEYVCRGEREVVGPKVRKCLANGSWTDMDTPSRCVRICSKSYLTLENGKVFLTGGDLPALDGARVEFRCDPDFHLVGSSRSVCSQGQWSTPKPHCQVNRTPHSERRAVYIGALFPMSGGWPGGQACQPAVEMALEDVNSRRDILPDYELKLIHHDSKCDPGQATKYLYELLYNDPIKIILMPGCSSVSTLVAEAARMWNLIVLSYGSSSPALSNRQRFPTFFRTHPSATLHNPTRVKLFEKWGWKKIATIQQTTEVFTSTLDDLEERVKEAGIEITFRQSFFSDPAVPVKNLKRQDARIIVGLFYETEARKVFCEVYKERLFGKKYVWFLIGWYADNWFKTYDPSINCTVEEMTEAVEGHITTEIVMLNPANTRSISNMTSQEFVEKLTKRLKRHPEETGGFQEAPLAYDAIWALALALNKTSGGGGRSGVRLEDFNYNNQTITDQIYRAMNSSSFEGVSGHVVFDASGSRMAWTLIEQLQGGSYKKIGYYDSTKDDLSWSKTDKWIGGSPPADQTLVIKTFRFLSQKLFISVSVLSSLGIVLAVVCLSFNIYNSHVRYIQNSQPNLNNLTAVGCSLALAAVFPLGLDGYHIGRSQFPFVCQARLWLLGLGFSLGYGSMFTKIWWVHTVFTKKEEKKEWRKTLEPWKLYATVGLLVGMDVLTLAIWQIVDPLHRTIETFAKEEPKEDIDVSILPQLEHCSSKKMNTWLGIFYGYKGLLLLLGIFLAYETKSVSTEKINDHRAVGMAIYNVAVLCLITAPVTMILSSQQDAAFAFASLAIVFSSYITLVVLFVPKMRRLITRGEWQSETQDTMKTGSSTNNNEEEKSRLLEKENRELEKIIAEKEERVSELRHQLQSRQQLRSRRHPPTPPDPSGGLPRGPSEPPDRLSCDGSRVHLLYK
Chain of rat Neonicotinoid receptor (NNR), Chrna7 (gene 25302) (Q05941 whole entry, looked up): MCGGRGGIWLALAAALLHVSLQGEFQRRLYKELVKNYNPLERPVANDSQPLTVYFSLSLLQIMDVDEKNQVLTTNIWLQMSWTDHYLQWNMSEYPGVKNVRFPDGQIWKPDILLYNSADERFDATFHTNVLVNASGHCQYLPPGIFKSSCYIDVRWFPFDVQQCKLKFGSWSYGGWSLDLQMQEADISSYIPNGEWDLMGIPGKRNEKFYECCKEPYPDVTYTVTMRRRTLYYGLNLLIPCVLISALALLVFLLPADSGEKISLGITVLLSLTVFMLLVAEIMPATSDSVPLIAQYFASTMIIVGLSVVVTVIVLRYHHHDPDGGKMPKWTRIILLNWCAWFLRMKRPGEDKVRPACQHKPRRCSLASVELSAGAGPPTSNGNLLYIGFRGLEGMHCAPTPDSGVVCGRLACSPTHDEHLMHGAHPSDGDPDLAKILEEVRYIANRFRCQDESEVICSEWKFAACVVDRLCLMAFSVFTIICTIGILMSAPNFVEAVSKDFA
Chain of rat Neurokinin-3 Receptor (NK3), Tacr3 (gene 24808) (P16177 whole entry, looked up): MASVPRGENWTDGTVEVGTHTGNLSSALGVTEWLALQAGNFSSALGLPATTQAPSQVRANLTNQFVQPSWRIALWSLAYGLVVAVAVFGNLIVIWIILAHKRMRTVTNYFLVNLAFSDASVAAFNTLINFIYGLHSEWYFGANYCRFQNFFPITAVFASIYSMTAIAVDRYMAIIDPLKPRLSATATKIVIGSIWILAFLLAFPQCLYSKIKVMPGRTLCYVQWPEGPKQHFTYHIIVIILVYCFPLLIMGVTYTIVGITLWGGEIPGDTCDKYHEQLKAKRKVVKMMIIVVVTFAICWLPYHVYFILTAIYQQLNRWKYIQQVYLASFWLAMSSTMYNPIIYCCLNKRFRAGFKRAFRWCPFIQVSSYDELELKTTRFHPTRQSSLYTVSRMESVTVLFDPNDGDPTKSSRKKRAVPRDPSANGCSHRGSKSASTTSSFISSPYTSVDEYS
Chain of rat Neurokinin-1 Receptor (NK1), Tacr1 (gene 24807) (P14600 whole entry, looked up): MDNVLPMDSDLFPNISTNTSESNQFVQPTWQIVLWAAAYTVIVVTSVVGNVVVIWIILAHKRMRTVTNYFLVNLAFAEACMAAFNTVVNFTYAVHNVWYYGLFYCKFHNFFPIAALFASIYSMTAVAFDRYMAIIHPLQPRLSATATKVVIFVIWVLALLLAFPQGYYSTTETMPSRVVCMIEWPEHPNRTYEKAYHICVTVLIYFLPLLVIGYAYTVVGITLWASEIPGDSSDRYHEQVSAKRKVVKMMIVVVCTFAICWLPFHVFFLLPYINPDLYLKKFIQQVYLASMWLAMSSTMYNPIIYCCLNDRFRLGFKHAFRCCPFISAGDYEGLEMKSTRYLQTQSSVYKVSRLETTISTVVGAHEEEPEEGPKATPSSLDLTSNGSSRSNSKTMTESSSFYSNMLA
Chain of rat Glutamate Metabotropic Receptor 5 (MGluR5), Grm5 (gene 24418) (P31424 whole entry, looked up): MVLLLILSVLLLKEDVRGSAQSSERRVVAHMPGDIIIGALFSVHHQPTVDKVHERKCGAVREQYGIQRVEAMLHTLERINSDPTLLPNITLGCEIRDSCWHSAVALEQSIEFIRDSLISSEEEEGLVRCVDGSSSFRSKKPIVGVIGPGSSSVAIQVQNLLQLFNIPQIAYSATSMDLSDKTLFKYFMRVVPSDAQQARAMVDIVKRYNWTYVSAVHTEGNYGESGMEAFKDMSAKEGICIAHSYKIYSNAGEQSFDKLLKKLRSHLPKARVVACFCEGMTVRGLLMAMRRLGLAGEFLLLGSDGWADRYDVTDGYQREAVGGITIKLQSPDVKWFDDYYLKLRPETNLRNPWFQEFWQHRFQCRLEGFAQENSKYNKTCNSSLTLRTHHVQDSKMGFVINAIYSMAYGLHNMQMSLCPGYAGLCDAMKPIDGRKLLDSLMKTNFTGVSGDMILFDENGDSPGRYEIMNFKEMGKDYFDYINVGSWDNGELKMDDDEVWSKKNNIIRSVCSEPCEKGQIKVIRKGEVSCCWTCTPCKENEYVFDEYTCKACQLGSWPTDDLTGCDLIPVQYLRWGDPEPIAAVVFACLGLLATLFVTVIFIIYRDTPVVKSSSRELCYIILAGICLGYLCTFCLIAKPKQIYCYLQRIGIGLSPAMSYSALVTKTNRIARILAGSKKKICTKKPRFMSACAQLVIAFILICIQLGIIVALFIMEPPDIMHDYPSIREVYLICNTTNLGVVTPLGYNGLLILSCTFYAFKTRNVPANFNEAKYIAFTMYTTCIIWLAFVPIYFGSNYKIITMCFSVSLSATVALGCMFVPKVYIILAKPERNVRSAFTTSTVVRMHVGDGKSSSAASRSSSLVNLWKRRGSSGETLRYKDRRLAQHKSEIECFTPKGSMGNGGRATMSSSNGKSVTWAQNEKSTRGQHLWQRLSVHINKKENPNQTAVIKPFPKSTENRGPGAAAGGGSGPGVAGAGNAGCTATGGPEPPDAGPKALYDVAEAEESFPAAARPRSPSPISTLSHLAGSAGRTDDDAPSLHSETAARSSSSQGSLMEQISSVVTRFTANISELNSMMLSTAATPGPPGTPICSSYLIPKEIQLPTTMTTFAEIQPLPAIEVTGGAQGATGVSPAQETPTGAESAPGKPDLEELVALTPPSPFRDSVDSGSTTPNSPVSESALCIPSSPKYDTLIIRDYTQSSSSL
Chain of rat Adrenergic Receptor, Beta (Adrb), Non-selective Binding, Adrb1 (gene 24925) (P18090 whole entry, looked up): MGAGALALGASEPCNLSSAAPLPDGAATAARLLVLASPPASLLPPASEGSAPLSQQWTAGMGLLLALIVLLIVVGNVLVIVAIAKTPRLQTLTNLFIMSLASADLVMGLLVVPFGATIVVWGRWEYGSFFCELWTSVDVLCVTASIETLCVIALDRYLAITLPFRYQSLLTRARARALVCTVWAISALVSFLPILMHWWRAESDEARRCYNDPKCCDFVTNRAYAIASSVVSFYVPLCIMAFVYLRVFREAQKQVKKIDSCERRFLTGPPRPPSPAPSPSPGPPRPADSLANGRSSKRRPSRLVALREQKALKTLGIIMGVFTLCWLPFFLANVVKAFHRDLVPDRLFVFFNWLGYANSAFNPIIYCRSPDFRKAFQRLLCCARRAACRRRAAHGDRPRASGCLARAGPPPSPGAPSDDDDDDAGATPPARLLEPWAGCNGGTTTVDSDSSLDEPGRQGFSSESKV
Chain of rat Opioid Receptor, Non-selective Sodium (Na+) Binding, Oprm1 (gene 25601) (P33535 whole entry, looked up): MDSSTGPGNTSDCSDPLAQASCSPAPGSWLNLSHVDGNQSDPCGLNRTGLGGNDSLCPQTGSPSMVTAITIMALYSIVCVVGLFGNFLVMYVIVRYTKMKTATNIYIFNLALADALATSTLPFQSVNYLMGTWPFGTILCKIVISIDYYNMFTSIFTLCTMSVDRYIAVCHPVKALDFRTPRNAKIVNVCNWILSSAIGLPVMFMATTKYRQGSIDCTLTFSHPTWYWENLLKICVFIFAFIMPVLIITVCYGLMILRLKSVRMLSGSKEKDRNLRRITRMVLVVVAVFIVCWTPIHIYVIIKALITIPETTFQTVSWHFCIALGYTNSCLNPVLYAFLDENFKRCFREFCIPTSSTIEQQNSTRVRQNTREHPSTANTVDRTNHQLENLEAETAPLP
Chain of rat Opioid Receptor, Non-selective Binding, Oprm1 (gene 25601) (P33535 whole entry, looked up): as above
Chain of guinea pig Serotonin, 5-Hydroxytryptamine Receptor 4 (5HT4), HTR4 (gene 100135548) (O70528 whole entry, looked up): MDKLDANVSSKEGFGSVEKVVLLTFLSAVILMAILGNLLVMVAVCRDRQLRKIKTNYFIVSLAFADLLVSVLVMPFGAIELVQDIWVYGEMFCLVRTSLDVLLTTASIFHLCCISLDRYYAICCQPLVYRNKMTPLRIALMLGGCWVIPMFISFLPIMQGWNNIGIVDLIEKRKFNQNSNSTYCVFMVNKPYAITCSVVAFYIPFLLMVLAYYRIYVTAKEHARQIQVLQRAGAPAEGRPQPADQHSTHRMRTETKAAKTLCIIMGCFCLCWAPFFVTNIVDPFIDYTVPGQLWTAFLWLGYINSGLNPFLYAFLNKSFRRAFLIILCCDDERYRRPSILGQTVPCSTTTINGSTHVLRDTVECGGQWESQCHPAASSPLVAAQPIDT

`O=[N+]([O-])c1ccc(O)cc1`: in experiment [1], the call was inactive.
For `CN1CCN(c2ccccc2/C=C2\SCCN(c3ccc(Cl)c(Cl)c3)C2=O)CC1`, the AC50 in [2] was 6.07 µM (active); in [1], 11.9 µM (active); in [3], 2.29 µM (active).
Take `OC1CCCCC1`: in [4], the result was inactive.
Consider `CC[C@H](c1ccc(O)cc1)[C@@H](CC)c1ccc(O)cc1`, for which the compound was called inactive in experiment [5] and in experiment [7]. Also, the AC50 in experiment [6] is 1.77 µM (active); in [8], 5.14 µM (active).
For the compound `NC(=O)N1C(=O)C(C(=O)c2cc(Cl)cs2)c2cc(F)c(Cl)cc21` (configuration not stated), the call in experiment [9] was inactive.
As to `CC#C[C@]1(O)CC[C@H]2[C@@H]3CCC4=CC(=O)CCC4=C3[C@@H](c3ccc(N(C)C)cc3)C[C@@]21C`, the AC50 is 6.9 µM (active) with Adra2b (gene 24174), 2.59 µM (active) in experiment [6] and 0.404 µM (active) in [8]. Also, the result in experiment [4], in [10], in experiment [5], in experiment [7] and in [11] was inactive.
As for `O=c1c(-c2ccc(O)cc2)coc2cc(O)ccc12`, the compound was classed as inactive in experiment [3], in [10], in experiment [7] and in experiment [8].
`CCCCCCCC(=O)O`: the compound was classed as inactive (in [12]; in experiment [13]; in the experiment with Adra2b (gene 24174); in experiment [6]; in experiment [8]).
Turning to `CC(C)(C)c1ccc(O)c(C(C)(C)C)c1`, in experiment [14], the AC50 is 10.7 µM (active).
As for `Oc1cc2ccccc2c2ccccc12`, in [2], the compound was called inactive.
Regarding `ClC1=C(Cl)C(Cl)(Cl)C(Cl)=C1Cl`, the compound was called inactive in experiment [8].
On to `O=C(O)Cc1cc(I)c(Oc2cc(I)c(O)c(I)c2)c(I)c1`, for which the outcome in experiment [10], in experiment [6] and in [8] was inactive.
With `Cc1cc(CCN2CCN(c3nsc4ccccc34)CC2)cc2c1NC(=O)CC2(C)C`, the AC50 in [2] was 15.2 µM (active). For the same compound, the compound was classed as inactive in [9].
For `c1ccc2c(c1)Cc1ccccc1-2`, the compound was classed as inactive in experiment [8].
With `CC(C)CCCCCCOC(=O)CCCCC(=O)OCCCCCCC(C)C`, the result in experiment [3], in experiment [4] and in experiment [10] was inactive.
`Cc1oc(-c2ccccc2)nc1CCOc1ccc(C[C@H](Nc2ccccc2C(=O)c2ccccc2)C(=O)O)cc1`: the AC50 in experiment [15] was 46 µM (active); in [2], 25 µM (active); in experiment [16], 35.6 µM (active). Moreover, the result in [9], in experiment [5] and in experiment [8] was inactive.
Consider `Nc1cccc2c(N)cccc12`, for which, in experiment [2], the compound was classed as inactive. In [16], the AC50 is 16.8 µM (active).

(Values after PubChem BioAssay (EPA / NIEHS).)
